Reference: PubChem BioAssay (NCI)
Compounds without any hit were thinned out: in the full panel of roughly 79,000, 15% have a hit. Values without a mark were called inactive. Active and inactive are the calls of the source. No stated cut-off is given here; in the data, active means growth inhibition above about 70%; inactive means the rest.

Key:
[1] = NCI Yeast Anticancer Drug Screen. Data for the rad50 strain (AID 155);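 further: 0% = growth of vehicle-only cultures of the same strain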; conditions: S. cerevisiae rad50 strain growth inhibition; at 50.0 µM; stronger effect = higher value
In short: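 A DNA repair-deficient yeast mutant serves as the test organism; compound-induced growth inhibition is calculated against vehicle-treated cells.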

[2] = NCI Yeast Anticancer Drug Screen. Data for the mec2-1 strain (AID 157); conditions: S. cerevisiae mec2-1 strain, at 50.0 µM, stronger effect = higher value
In short: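 Growth inhibition is read against vehicle-treated controls after compound exposure of the mec2-1 yeast strain, which is defective in DNA damage repair or cell cycle control.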

[3] = NCI Yeast Anticancer Drug Screen. Data for the sgs1 mgt1 strain (AID 161);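 further: 0% = growth of cultures given vehicle only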; conditions: S. cerevisiae sgs1 mgt1 strain, at 50.0 µM, stronger effect = higher value
In short: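 Compounds are added to genetically altered yeast, and growth is compared with cultures given vehicle alone to give percent inhibition.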

[4] = NCI Yeast Anticancer Drug Screen. Data for the cln2 rad14 strain (AID 165);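 further: 0% = growth equal to vehicle treated cultures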; conditions: S. cerevisiae cln2 rad14 strain, at 50.0 µM, stronger effect = higher value
In short: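 Growth inhibition, relative to vehicle-treated controls, is the read-out. The test organism is a yeast strain with defined genetic alterations, cln2 rad14.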

[5] = NCI Yeast Anticancer Drug Screen. Data for the bub3 strain (AID 167); conditions: S. cerevisiae bub3 mutant strain, at 50.0 µM, stronger effect = higher value
In short: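 Inhibition values come from growth of compound-treated mutant yeast normalised to vehicle-treated controls.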

[6] = NCI Yeast Anticancer Drug Screen. Data for the mlh1 rad18 strain (AID 175); conditions: S. cerevisiae mlh1 rad18 strain growth inhibition; at 50.0 µM; stronger effect = higher value
In short: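 Cells of a genetically altered yeast strain, deficient in DNA damage repair, were treated with compound. Their growth was then compared with that of vehicle-treated cultures to give inhibition.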

Compound	growth inhibition [1]	growth inhibition [2]	growth inhibition [3]	growth inhibition [4]	growth inhibition [5]	growth inhibition [6]
Nc1cc2cn[nH]c2cc1N	-10.6%	4.75%	4.4%	-8.75%	9.3%	25.6%
CCn1c(C)nc2ccccc21	-12.7%	-6.55%	2.5%	-0.5%	-16.1%	1.5%
O=CNCCc1ccc2c(c1)[nH]c1ccccc12	8.45%	16.1%	12.9%	-11.3%	-13.2%	20.6%
CCCCC(CC)COC(=O)CCl (stereo not drawn)	21.1%	10.7%	8.3%	-14.8%	-1.6%	21.8%
Cc1cc([N+](=O)[O-])c(C)c(Br)c1C	-8.45%	-20.2%	-37.7%	4.65%	-38.5%	-0.85%
CC1=C(C(=O)CC(=O)C(=O)Nc2cccc(Cl)c2C)Sc2ccccc2N1	-18.8%	-8.1%	-31.4%	19.1%	-13.6%	-10.6%
COC(=O)C1CC(=O)CCC1c1ccccc1 (stereo not drawn)	1.5%	-7.25%	-16.1%	-6.45%	-7.55%	-16.6%
Cc1cc2nc(N3CCOCC3)n(C3OC(CO)C(O)C3O)c2cc1C (stereo not drawn)	-6.6%	5.75%	23.2%	1.55%	-8.95%	3.95%
CC(Br)C(=O)NCC(=O)NCC(=O)O (stereo not drawn)	31.9%	-14.9%	-4.2%	16.4%	16.9%	-4.75%
C=C[C@@H]1C(CO)=CCC2[C@H]1CCC1C(C)(C)C(=O)CC[C@]21C (stereo partly drawn)	-7.95%	-13.4%	-5.7%	2.7%	0.05%	-47.1%
O=S1(=O)CCC(N(N=C2CCCCC2)c2ccccc2)C1 (stereo not drawn)	96.5% (active)	98.3% (active)	98.5% (active)	96.8% (active)	98.4% (active)	98% (active)
CCN(CC)CCSC(=O)C(O)(c1ccccc1)c1cccc(C)c1 (stereo not drawn)	9.1%	10.1%	-2.2%	-11.9%	-1.4%	10.6%
CC1=C(/C=C/Cl)CC(Cl)C(C)(Cl)C1 (stereo not drawn)	-2.25%	-10.4%	-4.5%	12.5%	-0.45%	-45.2%
O=C(Nc1cc(Cl)ccc1Cl)C(=O)C(c1cnc2ccccc2n1)[N+](=O)[O-] (stereo not drawn)	12.7%	6.3%	-23.8%	36.1%	34.1%	13.3%
N=C(N)SCc1cccc(Cl)c1	-20%	-14%	-4.55%	-82.1%	-9.45%	-22.6%
C/C=C/C#CC#C/C=C/C=C/CC	10.1%	0.7%	-1.35%	8.6%	16.6%	-2.05%
CCOC(=O)C(=O)Nc1c(N(CC)CC)n2ccccc2nc1=O	5.75%	-22.5%	-4.15%	6.2%	2.6%	13.8%
COC(=O)C12c3ccccc3C3C(c4ccccc41)C32 (stereo not drawn)	11.9%	13.5%	22.8%	17.6%	2.2%	20.6%
C=CCN(CC=C)C(=O)C(=C)C	3.3%	-0.05%	-5.5%	2.6%	3.7%	-4.1%

Compound	growth inhibition [1]	growth inhibition [2]	growth inhibition [3]	growth inhibition [4]	growth inhibition [5]	growth inhibition [6]
CS/N=C(\c1ccccc1)N(C)C	-23.9%	-4.05%	-1.45%	-25.1%	-1.6%	3.35%
COc1cc2[nH]c3c(c2cc1OC)CCN[C@@]31CC[C@@]2(CC3c4c(cc(OC)c(O)c42)CCN3C)C[C@@H]1OC (stereo partly drawn)	-14.8%	-23.9%	-37.5%	1%	-35%	-9.7%
O=C(O)c1ccccc1SC(Sc1ccccc1C(=O)O)c1ccc(Cl)cc1	4.8%	-9.15%	-9%	-11.9%	-4.1%	15.2%
C=C(Br)CNCC(=C)Br	2.2%	7.25%	5%	9.65%	18.2%	-18.6%
N#C/C(=N\Nc1ccc(F)cc1)C(=O)C1CC1	9.1%	9.05%	5.8%	11.3%	4.3%	11.7%
CCOc1ccc(NC(=O)/C(Cc2nc3ccccc3[nH]c2=O)=N\O)cc1	21.9%	-5.1%	-15.9%	15.8%	4.1%	-4.7%
CC(C)(C)c1cc2c(OP(c3ccccc3)c3ccccc3)c(c1)Cc1cc(C(C)(C)C)cc(c1OP(c1ccccc1)c1ccccc1)Cc1cc(C(C)(C)C)cc(c1OP(c1ccccc1)c1ccccc1)Cc1cc(C(C)(C)C)cc(c1OP(c1ccccc1)c1ccccc1)C2	-11.8%	-25.9%	-38.5%	-5.15%	-18.7%	-14.2%
COC(=O)/C=C/c1ccc(OP(=O)(O)O)c(OC)c1	-22.1%	-8.9%	-30.6%	-20.6%	-56.7%	-15.4%
c1cc2c3c(cc4c(c3c1)CCCC4)CC2	-6.95%	-20.9%	-12.9%	-23.6%	5.45%	-4.75%
O=CC(Cc1ccccc1)C(=O)CCc1ccccc1.[Cu+2] (stereo not drawn)	40.1%	13.9%	4.95%	-48.6%	0.4%	2.55%
C/C=C\CCCCCCCCCCCCCCCC	-1.15%	-12.1%	-0.6%	13.4%	-6.9%	16.8%
CCCCC/C=C1\CCC(CN2CCOCC2)C1=O (stereo not drawn)	89.5% (active)	90.7% (active)	91.9% (active)	90.1% (active)	90.3% (active)	89% (active)
CC1([C@H]2CC[C@H]3[C@@H]4CC[C@H]5OC(=O)CC[C@]5(C)[C@H]4CC[C@]23C)SCCS1	20.7%	-19%	12.5%	8.6%	8.55%	14.8%
Cc1ccc(C)c(NC(=O)C(=O)C2C(=O)C3=C(CC2(C)C)Nc2ccccc2S3)c1 (stereo not drawn)	-21.2%	-20.2%	-14.1%	-21.5%	-28.4%	-33%
CCN(CC)c1ccc(S(=O)(=O)NC(=O)OC)cc1	3.55%	-2%	-0.65%	3.45%	-1.25%	-5.5%
Cn1c(=O)c2nsnc2n(C)c1=O	-21.1%	-11%	-14.2%	-25.3%	-3.7%	14.1%
CC(C)(C)CC(C)(C)N	-2.65%	-4.8%	-16.9%	-41.5%	-2.35%	20.6%
Nc1nc(C2CCCC2)c(Br)c(=O)[nH]1	-24.2%	-3.75%	-17.4%	2.45%	2.7%	-8.75%
C(#[C][Sn]([c]1ccccc1)([c]1ccccc1)[c]1ccccc1)c1ccccc1	98.3% (active)	95.5% (active)	97.8% (active)	98.5% (active)	98.8% (active)	98.6% (active)
